# Results as given in PubChem BioAssay (NCI).
# Compounds without any hit were thinned out: in the full panel of roughly 83,000, 20% have a hit.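 Compound tested at a single concentration for 48 hours in 96-well plates; a percent growth value below 10 was scored as active.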 Unmarked numbers belong to inactive results. Activity calls are given as the source filed them.
# How the values were obtained:
# Assay in all cases: NCI-60 one-dose screen, 48 h (100 = growth as untreated, 0 = no growth, -100 = all killed)
# [1] = system: SK-MEL-2 melanoma; settings: 10 µM unless noted
# [2] = system: EKVX NSCLC; settings: 10 µM unless noted
# [3] = system: SN12C renal; settings: 10 µM unless noted
# [4] = system: UO-31 renal; settings: 10 µM unless noted
# [5] = system: TK-10 renal; settings: 10 µM unless noted
# [6] = system: ACHN renal; settings: 10 µM unless noted
# [7] = system: CAKI-1 renal; settings: 10 µM unless noted
# [8] = system: A498 renal; settings: 10 µM unless noted
# [9] = system: CCRF-CEM leukemia; settings: 10 µM unless noted
# [10] = system: MOLT-4 leukemia; settings: 10 µM unless noted
# [11] = system: SR leukemia; settings: 10 µM unless noted
# [12] = system: RPMI-8226 leukemia; settings: 10 µM
# [13] = system: OVCAR-8 ovarian; settings: 10 µM unless noted
# [14] = system: OVCAR-4 ovarian; settings: 10 µM unless noted
# [15] = system: SK-OV-3 ovarian; settings: 10 µM
# [16] = system: IGROV1 ovarian; settings: 10 µM unless noted
# [17] = system: OVCAR-3 ovarian; settings: 10 µM unless noted
# [18] = system: HS 578T breast; settings: 10 µM unless noted
# [19] = system: OVCAR-5 ovarian; settings: 10 µM unless noted
# [20] = system: NCI/ADR-RES ovarian; settings: 10 µM unless noted
SMILES,growth [1] [%],growth [2] [%],growth [3] [%],growth [4] [%],growth [5] [%],growth [6],growth [7],growth [8],growth [9],growth [10],growth [11],growth [12],growth [13] [%],growth [14],growth [15] [%],growth [16],growth [17],growth [18],growth [19] [%],growth [20] [%]
COc1ccc(-c2[nH]ncc2Nc2cc(OC)c(OC)c(OC)c2)cc1,66.4,49.4,45.4,46.8,62,55.7%,36.1%,48.7%,39.9%,72.6%,116%,33.2%,58.1,51.2%,18.4,43%,5.17% (active),49.8%,–,–
COc1ccc(C(=O)COc2cccc(/C=C3\CSc4ccc(C)cc4C3=O)c2)cc1,79.5,106,91.7,78.5,101,101%,91.6%,112%,-9.38% (active),-7.35% (active),-7.75% (active),-23.5% (active),66.4,90.2%,107,–,97.5%,110%,–,–
COc1ccc(S(=O)(=O)c2ccc(C(N)=O)cc2)cc1NC(=O)c1[nH]c(C)c2c1CCCCC2=O,74.1,75,76.7,78.5,81.1,101%,93.4%,11.1%,56.6%,49.4%,50%,46.9%,74.5,51.1%,–,64.9%,48%,-2.07% (active),68.7,105
CCCCC/C=C\C/C=C/CCCCCCCCNC(=O)Nc1ccc([N+](=O)[O-])cc1,119,79.1,83.2,60.5,82.5,65.8%,56.2%,83.7%,31.4%,43.2%,34.9%,12.8%,52.9,93%,–,46.3%,21.3%,88.2%,113,21.5
COc1cc(/C=C2\C(=O)N(c3c(Cl)cccc3Cl)c3ccccc32)cc(OC)c1O,36,79.8,50,31.7,48.2,40.5%,7.23% (active),102%,17.6%,0.985% (active),–,12.5%,33.1,53.6%,53.7,6.56% (active),46%,39.8%,89.8,38.7
COc1ccc(Sc2ccc3[nH]c(=O)nc(N)c3c2)cc1,104,95.5,101,99.2,105,107%,106%,98.6%,95.3%,97.7%,–,104%,98,99.7%,104,109%,115%,106%,100,103
Cc1cc(C)c(S(=O)O)c(C)c1,97.8,105,108,110,104,103%,99%,92.7%,94%,109%,102%,102%,115,111%,–,129%,120%,104%,114,97
CSC1=CC(=O)c2ccccc2C1=O,96.1,89.6,97,28,97.9,24%,33.6%,91.5%,-16.7% (active),-21.7% (active),-33.5% (active),44%,46.8,-34.7% (active),–,-75.7% (active),-96.2% (active),81.4%,103,74
COc1cccc2c(=O)c3c(sc12)c(NCCN(C)C)nc1ccccc13,49.1,26.2,34.9,12.2,47.2,8.6% (active),26.2%,-15.7% (active),20.9%,-14.6% (active),-21.2% (active),-20.1% (active),25.2,-14.4% (active),–,21%,24.9%,13.6%,40.8,29.4
CC1=C(C/C=C(\C)CCC[C@H](C)CCC[C@H](C)CCCC(C)C)C(=O)c2ccccc2C1=O,114,114,99.7,71.7,95.6,104%,103%,101%,102%,101%,94.9%,106%,100,–,103,111%,119%,105%,105,111
COc1ccc(OC)c(C2C(C#N)=C(N)Oc3cc(O)ccc32)c1 (stereo not given),96.5,88.7,98,81.7,91.1,94.4%,73.5%,92.2%,88.2%,88.2%,–,84.5%,–,101%,97.2,105%,111%,94%,97,94.7
Nc1cc(Br)c(-c2nnc(CCC(=O)c3nc4ccccc4[nH]3)o2)c(Br)c1,34.3,95.6,95.4,47.4,101,102%,90.5%,71.7%,–,68.2%,–,79.6%,95.2,82.4%,81.8,76.8%,49.1%,99.6%,97.2,89.6
COc1cc(OCc2cccc(-c3ccc(C(O)c4nccs4)cc3)c2C)cc(OC)c1C=O (stereo not given),60.4,43,61.8,22.9,27.7,25.2%,2.55% (active),–,37.2%,21.2%,53.1%,22.1%,59.8,15.9%,–,21%,48.1%,67.1%,16.5,58.1
O=C1/C(=C/c2ccc(Cl)cc2)N=C(c2ccccc2)N1CCc1cccs1,69.5,72.1,45.6,48.4,54.8,43%,58.1%,72.7%,85.9%,–,–,76.1%,36.1,62.1%,105,55.3%,79.9%,67.7%,30.5,56.7
O=C(COc1ccc(/C=C2\CSc3ccccc3C2=O)cc1)c1ccc(Cl)cc1,95.1,122,103,89.8,113,99%,96.5%,105%,93.9%,82.1%,–,95.8%,110,–,107,–,96%,109%,–,–
CCN1CCN(c2nc3ccccc3c3c(=O)c4cc(F)ccc4sc23)CC1,98.8,82.8,80.7,44,85.2,59.4%,67.9%,28.9%,68.5%,27.9%,–,65.5%,71,63%,–,57%,71%,62.1%,79.8,78.3
CCCCCCCC/C=C\CCCCCCCCOc1cccc(CC(=O)NCC[N+]2(C)CCOCC2)c1,104,94.6,81.5,82.1,75.1,94%,70.1%,–,61.6%,72.1%,55.7%,96.4%,93.8,90.3%,–,0.48% (active),98.7%,80.9%,65.5,112
